According to PubChem BioAssay (Tox21):
Results filed as inconclusive are left out. Activity calls are given as the source filed them. Unless noted, calls come from the whole dose curve; as a rule, active = well fitted curve in the direction sought with a large enough effect in the repeat runs; inconclusive = weak or mixed curves; inactive = no such curve, though single readings can be large; an effect the other way counts as inactive or inconclusive.

Experiments:
[1] = qHTS assay to identify small molecule agonists of the RXR signaling pathway - cell viability counter screen (AID 1159529); note: nearly all actives have a fitted effect of over 50% in size; note: potency is the fitted concentration of half-maximal effect
Procedure, shortened: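 CellTiter-Glo luminescence gave viability in the wells also read for beta-lactamase. Cells (RXR-alpha-UAS-bla HEK 293T, 2% charcoal-stripped FBS medium) had 5 hr plating, then 16 hr compound exposure at 37 C; tetraoctyl ammonium bromide served as positive control.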

[2] = qHTS assay to identify small molecule antagonists of the retinoid acid receptor (RAR) signaling pathway - cell viability counter screen (AID 1159551); note: nearly all actives have a fitted effect of over 35% in size
Procedure, shortened: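 In this counter screen, the RARE-luciferase line C3RL4 was exposed for 6 h at 37 C and 5% CO2 to compounds with retinol at 1 uM final. Cellular ATP, read by luminescence, served as the viability measure.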

[3] = qHTS assay to identify small molecule agonists of the retinoic acid receptor (RAR) signaling pathway (AID 1159553)
Procedure, shortened: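 In this cell-based screen, 1,000 C3RL4 cells per well were cultured overnight, dosed with test chemicals in DMSO for 6 hr, and assessed for RARE luciferase luminescence.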

[4] = qHTS assay to identify small molecule antagonists of the estrogen related receptor (ERR) signaling pathway - cell viability counter screen (AID 1224818); note: series mostly up to about 46 µM
Procedure, shortened: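 Viability of ERR cells, CellTiter-Fluor fluorescence; 17.5 h compound exposure at 37 C, DMSO vehicle; 30 min reagent incubation at 37 C/5% CO2.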

[5] = qHTS assay to identify small molecule antagonists of the estrogen related receptor signaling pathway with the pleiotropic PPARgamma coactivator (PGC) cell viability counter screen (AID 1224822; note: series mostly up to about 46 µM)
Procedure, shortened: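 17.5 h compound treatment of PGC/ERR cells at 37 C; readout CellTiter-Fluor fluorescence; run alongside the PGC/ERR antagonist screen to flag cytotoxic compounds.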

[6] = qHTS assay to identify small molecule antagonists of the estrogen related receptor (ERR) signaling pathway from Tox21 library - cell viability counter screen (AID 1224834); note: nearly all actives have a fitted effect of over 30% in size
Procedure, shortened: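 Counter screen run in ERR cells (2,000 cells/well): cells pre-incubated 6 h, then treated with compounds for 17.5 h at 37 C. Fluorescence was read 30 min after CellTiter-Fluor addition.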

[7] = molecular target: Luciferin 4-monooxygenase (Photinus pyralis) (UniProt P08659); experiment: qHTS assay to identify small molecule inhibitors of firefly luciferase (AID 1224835); note: series mostly up to about 120 µM; nearly all actives have a fitted effect of over 25% in size
Procedure, shortened: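 Inhibition of purified Photinus luciferase is measured by luminescence. Substrate levels (D-luciferin, ATP) sit at their KM values. Each compound is tested in a concentration series.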

[8] = qHTS assay to identify small molecule agonists of the constitutive androstane receptor (CAR) signaling pathway - cell viability counter screen (AID 1224836); note: series mostly up to about 92 µM; nearly all actives have a fitted effect of over 45% in size
Procedure, shortened: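 Cell viability multiplexed with the CAR agonist screen: CellTiter-Fluor fluorescence after 23 hr at 37 C. HepG2-CYP2B6-hCAR cells got compounds at 15 concentrations with PK11195 at 0.75 uM final.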

[9] = qHTS assay to identify small molecule antagonists of the constitutive androstane receptor (CAR) signaling pathway - cell viability counter screen (AID 1224837); note: series mostly up to about 92 µM; nearly all actives have a fitted effect of over 45% in size
Procedure, shortened: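 CITCO at 50 nM final was added alongside compounds (15 concentrations) to double-stable hCAR/CYP2B6-2.2kb HepG2 cells. Following 23 hr at 37 C, cell viability was quantified by CellTiter-Fluor fluorescence intensity.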

[10] = qHTS assay to identify small molecule antagonists of the estrogen related receptor signaling pathway with the pleiotropic PPARgamma coactivator (PGC) from Tox21 10K library - cell viability counter screen (AID 1224840; active = well fitted cell-killing curve with a large enough effect in the repeat runs, not every such curve was filed as active; note: nearly all actives have a fitted effect of over 40% in size)
Procedure, shortened: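 Readout: fluorescence intensity from CellTiter-Fluor after 30 min at 37 C/5% CO2. Preceded by 17.5 h treatment of PGC/ERR cells with DMSO-dissolved compounds, added 6 h post-seeding.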

[11] = molecular target: Thyrotropin receptor (Homo sapiens) (UniProt P16473); experiment: qHTS assay to identify small molecule agonists of the thyroid stimulating hormone receptor (TSHR) signaling pathway (AID 1224843; calls by dose curve; note: nearly all actives have a fitted effect of over 45% in size; note: potency is the fitted concentration of half-maximal effect)
Procedure, shortened: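 A cell-based cAMP HTRF format was run in TSHR-transfected HEK293 cells, 800 per well. Treatment: 30 min, room temperature. Detection: 1 h with labelled cAMP and anti-cAMP cryptate. Concentration-response over 15 points, three replicates.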

[12] = molecular target: Nuclear receptor subfamily 1 group I member 3 (Homo sapiens) (UniProt Q14994); experiment: qHTS assay to identify small molecule antagonists of the constitutive androstane receptor (CAR) signaling pathway (AID 1224838); note: nearly all actives have a fitted effect of over 40% in size
Procedure, shortened: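 Inhibition of CITCO-driven (50 nM final) CYP2B6 reporter expression is measured in HepG2 cells stably carrying hCAR. Fifteen compound concentrations are applied for 24 h at 37 C, followed by luciferase luminescence.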

[13] = molecular target: Nuclear receptor subfamily 1 group I member 3 (Homo sapiens) (UniProt Q14994); experiment: qHTS assay to identify small molecule agonists of the constitutive androstane receptor (CAR) signaling pathway (AID 1224839); note: nearly all actives have a fitted effect of over 15% in size; note: potency is the fitted concentration of half-maximal effect
Procedure, shortened: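 Luminescent ONE-Glo read-out after 24 hr, 37 C exposure of double-stable HepG2-CYP2B6-hCAR reporter cells to a 15-point compound series, in the presence of 0.75 uM PK11195 (final).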

[14] = qHTS assay to identify small molecule antagonists of the estrogen related receptor signaling pathway with the pleiotropic PPARgamma coactivator (PGC) from Tox21 10K library (AID 1224841; call rule not given here; note: actives are mostly falling curves and most rising ones were filed inactive; nearly all actives have a fitted effect of over 50% in size; note: potency is the fitted concentration of half-maximal effect)
Procedure, shortened: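 One-Glo luminescence, measured after half an hour at room temperature, quantified reporter output of PGC/ERR cells. These had been plated at 2,000 per well, incubated 6 h, dosed with compounds in DMSO, then kept 18 h at 37 C.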

[15] = qHTS assay to identify small molecule agonists of the estrogen related receptor signaling pathway with the pleiotropic PPARgamma coactivator (PGC) from Tox21 10K library (AID 1224842); note: nearly all actives have a fitted effect of over 15% in size
Procedure, shortened: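 Luminescence from One-Glo (30 min, room temperature) measured after PGC/ERR cells had 18 h at 37 C with pinned compound (23 nL in DMSO). Cells had been seeded at 2,000 per well and pre-incubated 6 h.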

[16] = qHTS assay to identify small molecule antagonists of the retinoic acid receptor (RAR) signaling pathway (AID 1159552; note: nearly all actives have a fitted effect of over 50% in size)
Procedure, shortened: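 Luminescent RARE reporter read-out in C3RL4 cells: 6 hr co-treatment at 37 C of test compounds with retinol at 1 uM final. Cells plated overnight beforehand; luciferase reagent incubated 30 min at room temperature before reading.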

[17] = qHTS assay to identify small molecule agonists of the estrogen related receptor (ERR) signaling pathway (AID 1224820)
Procedure, shortened: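 Following a 6 h settling period, 2,000 ERR cells per well receive DMSO-dissolved compounds by pin tool and incubate 18 h at 37 C; agonist activity is scored from One-Glo luminescence read 30 min post-addition.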

[18] = tested on: estrogen-related receptor alpha (ERRalpha) with PGC-1alpha coactivator, human; experiment: qHTS assay to identify small molecule antagonists of the estrogen related receptor signaling pathway with the pleiotropic PPARgamma coactivator (PGC) (AID 1224821; calls by dose curve;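 note: series mostly up to about 46 µM; lower luminescence signal means antagonism of PGC/ERR signalling; nearly all actives have a fitted effect of over 50% in size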)
Procedure, shortened: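 Screening used NTP's PGC/ERR cells, dosed via pin tool with compound in DMSO alongside positive and negative controls. After 18 h at 37 C, One-Glo reagent sat 30 min at room temperature before luminescence detection.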

[19] = qHTS assay to identify small molecule agonists of the estrogen related receptor signaling pathway with the pleiotropic PPARgamma coactivator (PGC) (AID 1224823)
Procedure, shortened: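 In this quantitative high-throughput screen, an 18 h, 37 C treatment of PGC/ERR cells with compounds in DMSO preceded a One-Glo luminescence read taken after 30 min at room temperature.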

Measured: Potency

Thyrotropin receptor (Homo sapiens), sequence (P16473 whole entry, looked up): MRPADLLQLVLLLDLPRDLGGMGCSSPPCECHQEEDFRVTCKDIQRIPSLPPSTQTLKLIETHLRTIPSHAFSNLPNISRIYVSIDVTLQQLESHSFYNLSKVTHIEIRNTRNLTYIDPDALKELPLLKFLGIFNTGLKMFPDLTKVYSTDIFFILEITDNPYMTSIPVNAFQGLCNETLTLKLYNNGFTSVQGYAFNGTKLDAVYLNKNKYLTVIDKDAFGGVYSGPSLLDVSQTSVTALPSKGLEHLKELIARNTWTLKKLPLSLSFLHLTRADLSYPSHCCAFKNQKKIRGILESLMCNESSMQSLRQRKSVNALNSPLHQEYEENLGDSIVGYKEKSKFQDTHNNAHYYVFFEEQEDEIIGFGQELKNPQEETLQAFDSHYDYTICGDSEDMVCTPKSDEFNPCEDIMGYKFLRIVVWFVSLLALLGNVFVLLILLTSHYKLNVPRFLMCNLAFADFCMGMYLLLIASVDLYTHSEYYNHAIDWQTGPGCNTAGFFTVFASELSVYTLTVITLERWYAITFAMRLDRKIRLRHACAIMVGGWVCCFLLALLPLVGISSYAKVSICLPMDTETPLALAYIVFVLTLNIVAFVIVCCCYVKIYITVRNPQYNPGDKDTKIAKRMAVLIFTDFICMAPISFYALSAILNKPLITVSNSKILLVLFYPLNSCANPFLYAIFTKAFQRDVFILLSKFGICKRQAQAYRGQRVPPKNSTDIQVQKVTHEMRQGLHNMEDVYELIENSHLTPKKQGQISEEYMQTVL
Nuclear receptor subfamily 1 group I member 3 (Homo sapiens), sequence (Q14994 whole entry, looked up): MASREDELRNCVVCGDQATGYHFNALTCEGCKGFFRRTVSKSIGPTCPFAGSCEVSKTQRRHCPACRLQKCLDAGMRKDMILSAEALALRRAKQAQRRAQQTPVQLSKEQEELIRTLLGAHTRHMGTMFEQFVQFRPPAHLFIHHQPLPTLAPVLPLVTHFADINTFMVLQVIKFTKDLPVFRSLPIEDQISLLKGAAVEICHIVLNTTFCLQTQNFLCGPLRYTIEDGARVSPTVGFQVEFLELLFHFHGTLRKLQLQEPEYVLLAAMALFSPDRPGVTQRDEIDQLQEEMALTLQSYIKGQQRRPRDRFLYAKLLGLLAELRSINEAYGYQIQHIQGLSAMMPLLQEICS
Luciferin 4-monooxygenase (Photinus pyralis), sequence (P08659 whole entry, looked up): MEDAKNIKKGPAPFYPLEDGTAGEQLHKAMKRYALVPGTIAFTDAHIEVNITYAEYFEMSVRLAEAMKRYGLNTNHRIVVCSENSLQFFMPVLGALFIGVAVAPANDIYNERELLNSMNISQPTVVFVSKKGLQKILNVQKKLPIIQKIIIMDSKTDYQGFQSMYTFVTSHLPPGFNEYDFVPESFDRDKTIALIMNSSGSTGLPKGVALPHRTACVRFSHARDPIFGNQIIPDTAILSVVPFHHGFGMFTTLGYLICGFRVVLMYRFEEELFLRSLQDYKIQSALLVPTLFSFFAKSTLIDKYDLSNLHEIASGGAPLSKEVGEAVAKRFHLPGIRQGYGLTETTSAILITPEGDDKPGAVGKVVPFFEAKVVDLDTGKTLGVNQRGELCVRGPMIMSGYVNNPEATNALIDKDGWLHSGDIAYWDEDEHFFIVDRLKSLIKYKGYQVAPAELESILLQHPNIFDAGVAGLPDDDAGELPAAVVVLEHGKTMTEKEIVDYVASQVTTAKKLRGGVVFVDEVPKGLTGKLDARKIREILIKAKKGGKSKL

CC(C)NCC(O)COc1ccc(CC(N)=O)cc1 (stereo not given)
inactive: [1] | [2] | [3] | [4] | [5] | [6] | [7] | [8] | [9] | [10] | [11]

O=C(O)[C@@H]1[C@H]2C[C@H]3c4[nH]c5ccccc5c4CCN3C[C@@H]2CC[C@@H]1O
inactive: [1] | [2] | [3] | [6] | [7] | [8] | [9] | [12] | [13] | [10] | [14] | [15] | [11]

CCCC(=O)OCC
inactive: [1] | [2] | [16] | [6] | [7] | [8] | [9] | [12] | [13] | [10] | [11]

Nc1nc(CC(=O)O)cs1
inactive: [2] | [16] | [7] | [8] | [9] | [12] | [13] | [10] | [15] | [11]
active: [1] 21.9 µM | [14] 48.7 µM

CC(=O)O[C@@H]1C(=O)O[C@@H]2[C@H]1OC(=O)[C@@H]2OC(C)=O
inactive: [1] | [2] | [16] | [3] | [6] | [7] | [8] | [9] | [10] | [11]

Cc1cccc(OCCOc2cccc(C)c2)c1
inactive: [1] | [2] | [16] | [6] | [7] | [8] | [9] | [10] | [14] | [15]

Nc1cnn([C@@H]2O[C@H](CO)[C@@H](O)[C@H]2O)c(=O)n1
inactive: [1] | [2] | [16] | [3] | [7] | [8] | [9] | [12] | [13] | [11]

CC(C(=O)O)c1ccc(-c2ccccc2)c(F)c1 (stereo not given)
inactive: [1] | [2] | [16] | [3] | [6] | [8] | [9] | [12] | [10]

CN(C(=O)CCCOc1ccc2[nH]c(=O)ccc2c1)C1CCCCC1
active: [11] 0.335 µM
inactive: [1] | [2] | [3] | [4] | [17] | [18] | [5] | [19] | [6] | [7] | [9] | [12] | [10] | [14] | [15]

CC(=O)NCCCS(=O)(=O)O
inactive: [1] | [2] | [16] | [6] | [7] | [8] | [9] | [13] | [10] | [11]

CC(C)c1cccc(C(C)C)c1NC(=O)NS(=O)(=O)c1cc(C(C)(C)O)co1
inactive: [1] | [2] | [16] | [3] | [6] | [7] | [8] | [9] | [10] | [11]

Cc1nc2ccccc2n1Cc1ccc(Cl)cc1
inactive: [1] | [2] | [16] | [6] | [7] | [8] | [10]
active: [13] 11.9 µM

CCN(CC)CCc1nc(-c2ccccc2)no1
inactive: [1] | [2] | [16] | [6] | [7] | [8] | [9] | [12] | [10] | [15] | [11]

Cc1ccccn1
inactive: [1] | [2] | [16] | [3] | [6] | [8] | [9] | [12] | [13] | [10] | [14] | [15]

CC(C)(C)c1cc(CO)cc(C(C)(C)C)c1O
inactive: [1] | [2] | [16] | [3] | [7] | [8] | [9] | [12] | [10] | [15] | [11]
active: [13] 24.8 µM

CC(C)CC=O
inactive: [1] | [2] | [3] | [6] | [7] | [8] | [9] | [12] | [13] | [10] | [11]

O=C1[C@H](CC[C@H](O)c2ccc(F)cc2)[C@@H](c2ccc(O)cc2)N1c1ccc(F)cc1
inactive: [1] | [2] | [16] | [3] | [7] | [8] | [9] | [12] | [13] | [10] | [15] | [11]
active: [14] 26.6 µM

CCOc1ccc2[nH]cc(C(=O)NCc3ccccc3)c(=O)c2n1
inactive: [1] | [2] | [16] | [3] | [7] | [8] | [9] | [12] | [10] | [15] | [11]
